Among the test systems are HCT-15 colon; HT29 colon; SNB-75 CNS; SNB-19 CNS; PC-3 prostate; SK-MEL-5 melanoma; UACC-62 melanoma; LOX IMVI melanoma; SK-MEL-28 melanoma.
Holding throughout (assay): NCI-60 one-dose screen, 48 h (100 = growth as untreated, 0 = no growth, -100 = all killed)
Details in all cases: 10 µM unless noted

Each structure is given as a SMILES string. This is part of a sample that, as a whole, favours compounds with a hit. Of some 83,000 tested, about 20% had one in any assay.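 Method: cells in 96-well plates; compound added at one concentration; 48 h incubation; percent growth measured; values under 10 scored active.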 A number with no mark means an inactive call. Activity calls are given as the source filed them.

Take `COc1cc(/C=C/C(=O)c2c(C)oc3nc[nH]c(=O)c23)cc(OC)c1OC`: the growth is 49.3% in the assay on HCT-15 colon; 90.7% with HT29 colon; 78% in the assay with SNB-75 CNS; 93.6% in the assay on SNB-19 CNS; 83.4% in the assay with PC-3 prostate; 89.9% with SK-MEL-5 melanoma. Also, the growth is 87% in the assay on UACC-62 melanoma, 66.2% in the assay on LOX IMVI melanoma and 93.9% in the assay on SK-MEL-28 melanoma.
With `CC1=NN(c2nc(-c3ccc(Cl)cc3)c(C#N)c(N3CCOCC3)n2)C(=O)C1`, the growth is 89.3% with HCT-15 colon; 94.1% in the assay on HT29 colon; 56.5% in the assay on SNB-75 CNS; 94.6% with SNB-19 CNS; 98.5% in the assay on PC-3 prostate; 94.3% in the assay on SK-MEL-5 melanoma. The growth is 13.8% with UACC-62 melanoma, 75.5% with LOX IMVI melanoma and 33.1% in the assay with SK-MEL-28 melanoma.
Turning to `COc1ccc(-c2nc3ccc(-c4nc5ccc(N6CCN(c7ccccc7)CC6)cc5[nH]4)cc3[nH]2)cc1OC`, the growth with HCT-15 colon is 15.8%; in the assay with HT29 colon, -91% (active); with SNB-75 CNS it was 45.6%; in the assay with SNB-19 CNS it was -1.62% (active); in the assay on PC-3 prostate, -31.5% (active); in the assay with SK-MEL-5 melanoma, 43.4%. Moreover, the figures for the growth in the assay with UACC-62 melanoma, with LOX IMVI melanoma and in the assay with SK-MEL-28 melanoma were 41.6%, -91.8% (active) and -47.5% (active), respectively.
In the case of `COc1ccc(-c2cc(C(=O)N=Nc3c(O)[nH]c4ccc(Br)cc34)no2)cc1`, the growth in the assay with HCT-15 colon was 100%; with HT29 colon, 100%; in the assay with SNB-75 CNS it was 66.1%; in the assay on SNB-19 CNS, 92%; in the assay with PC-3 prostate it was 95.8%; with SK-MEL-5 melanoma, 97.4%. Besides, the results for the growth in the assay on UACC-62 melanoma, in the assay with LOX IMVI melanoma and with SK-MEL-28 melanoma were 101%, 96% and 113%, respectively.
On to `O=C1NC(=S)N[C@H]1CC(=O)n1cnc2ccccc21`, for which the growth is 99.1% in the assay on HCT-15 colon; 111% in the assay with HT29 colon; 69.7% with SNB-75 CNS; 102% in the assay with SNB-19 CNS; 101% in the assay with PC-3 prostate; 99.1% in the assay with SK-MEL-5 melanoma. Moreover, the growth in the assay on UACC-62 melanoma was 93.4%; with LOX IMVI melanoma, 88.5%; in the assay with SK-MEL-28 melanoma it was 111%.
With `O=C(N=Nc1c(O)[nH]c2ccc(Br)cc12)c1cc(-c2ccccc2)on1`, the growth in the assay with HCT-15 colon was 103%; in the assay on HT29 colon, 97%; in the assay on SNB-75 CNS, 58.4%; in the assay on SNB-19 CNS, 102%; in the assay with PC-3 prostate, 100%; in the assay with SK-MEL-5 melanoma, 99.9%. Further, the figures for the growth in the assay with LOX IMVI melanoma and in the assay on SK-MEL-28 melanoma were 94.8% and 106%, respectively.
As to `Cc1ccc(NS(=O)(=O)c2ccc(-c3cnc(C4CC4)o3)cc2)cc1C`, the growth with HCT-15 colon was 19.5%; in the assay on HT29 colon, -10.4% (active); with SNB-75 CNS it was -7.43% (active); in the assay on SNB-19 CNS, 46.8%; in the assay on PC-3 prostate, 22.7%; in the assay with SK-MEL-5 melanoma, -3.9% (active). In addition, the growth in the assay on UACC-62 melanoma was 24.1%; with LOX IMVI melanoma, 39.4%; in the assay on SK-MEL-28 melanoma, 66%.
Take `O=C(/C=C/c1cccc(Cl)c1)c1ccc(O)c(CN2CCN(c3cc4c(cc3F)c(=O)c(C(=O)O)cn4C3CC3)CC2)c1`: the growth with HCT-15 colon is 17.5%; in the assay on HT29 colon, 4.36% (active); with SNB-75 CNS, 28.7%; with SNB-19 CNS, 35.9%; in the assay with PC-3 prostate it was 19.9%; with SK-MEL-5 melanoma it was 24.5%. Further, the values for the growth with UACC-62 melanoma, in the assay on LOX IMVI melanoma and in the assay with SK-MEL-28 melanoma were 34.9%, 11.7% and 58.8%, respectively.
With `COc1cccc(-c2nc3sccn3c2-c2ccnc(NCCNS(=O)(=O)c3ccccc3)c2)c1`, the growth in the assay on HCT-15 colon was 11.8%; with HT29 colon it was 23.6%; in the assay with SNB-75 CNS, 15.2%; in the assay on SNB-19 CNS, 51.6%; in the assay with PC-3 prostate, 11.3%; in the assay on UACC-62 melanoma, -31.3% (active). For the same compound, the results for the growth in the assay with LOX IMVI melanoma and with SK-MEL-28 melanoma were 24% and 50%, respectively.
`c1ccc(-c2c(-c3ccccc3)[n+](Cc3ccc4ccccc4c3)c(-c3ccc(-c4nc5ccccc5s4)cc3)n2Cc2ccc3ccccc3c2)cc1`: the growth was -91.5% (active) in the assay with HCT-15 colon; -85.5% (active) in the assay on HT29 colon; -78.8% (active) in the assay with SNB-75 CNS; -97.6% (active) with SNB-19 CNS; -88.8% (active) in the assay on PC-3 prostate; -98.3% (active) with SK-MEL-5 melanoma. For the same compound, the growth is -98.3% (active) in the assay on LOX IMVI melanoma and -88.3% (active) in the assay on SK-MEL-28 melanoma.
For `COc1cc(C=Nc2oc(-c3ccccc3)c(-c3ccccc3)c2C#N)cc(CN2CCCCC2)c1O`, the growth was 95.4% with HCT-15 colon; 102% in the assay on HT29 colon; 66.6% in the assay with SNB-75 CNS; 98.6% in the assay on SNB-19 CNS; 93.2% with PC-3 prostate; 98.4% with SK-MEL-5 melanoma. The growth in the assay on UACC-62 melanoma was 88.4%; in the assay with LOX IMVI melanoma, 87.7%; with SK-MEL-28 melanoma, 110%.
Consider `CCCN1CCN(c2ccc3nc(-c4ccc5nc(-c6ccc(OCC)cc6)[nH]c5c4)[nH]c3c2)CC1`, for which the growth was -56.5% (active) in the assay on HCT-15 colon; -69% (active) in the assay with HT29 colon; 50.3% with SNB-75 CNS; 62% in the assay with SNB-19 CNS; -69.5% (active) with PC-3 prostate; 28.9% in the assay on SK-MEL-5 melanoma. Further, the figures for the growth with UACC-62 melanoma, in the assay with LOX IMVI melanoma and in the assay with SK-MEL-28 melanoma were 51.4%, -95% (active) and 48.4%, respectively.
In the case of `COc1cccc(-c2nc3sccn3c2-c2ccnc(NCCCNS(=O)(=O)c3cccc(Cl)c3)c2)c1`, the growth is 28.7% in the assay on HCT-15 colon; 54.5% with HT29 colon; 51.8% with SNB-75 CNS; 66.3% in the assay with SNB-19 CNS; 21.7% in the assay with PC-3 prostate; -12.5% (active) with SK-MEL-5 melanoma. In addition, the growth in the assay with UACC-62 melanoma was -7.03% (active); with LOX IMVI melanoma it was 35.6%; in the assay with SK-MEL-28 melanoma, 67.4%.
Take `Cc1oc(-c2ccc(Cl)cc2Cl)cc1C(=O)Nc1nccs1`: the growth is 85.6% in the assay on HCT-15 colon; 86.6% in the assay with HT29 colon; 84.4% in the assay with SNB-75 CNS; 98.8% with SNB-19 CNS; 96.6% in the assay on PC-3 prostate; 97.1% in the assay on SK-MEL-5 melanoma. Besides, the values for the growth with LOX IMVI melanoma and with SK-MEL-28 melanoma were 79.1% and 105%, respectively.

These data come from PubChem BioAssay (NCI).
